A selection: hits, their analogues and other compounds. The true share with any hit is near 3.5%.
MITF primary: human MITF inhibition, primary screen; O75030; actives 0.91% (n = 650,000); inhibition, % at 2.6 µM; AlphaScreen MITF homodimerization, bead proximity signal; in the data active = inhibition above about 50%;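 note: 0% = vehicle wells with protein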
Target sequence (O75030 whole entry, looked up): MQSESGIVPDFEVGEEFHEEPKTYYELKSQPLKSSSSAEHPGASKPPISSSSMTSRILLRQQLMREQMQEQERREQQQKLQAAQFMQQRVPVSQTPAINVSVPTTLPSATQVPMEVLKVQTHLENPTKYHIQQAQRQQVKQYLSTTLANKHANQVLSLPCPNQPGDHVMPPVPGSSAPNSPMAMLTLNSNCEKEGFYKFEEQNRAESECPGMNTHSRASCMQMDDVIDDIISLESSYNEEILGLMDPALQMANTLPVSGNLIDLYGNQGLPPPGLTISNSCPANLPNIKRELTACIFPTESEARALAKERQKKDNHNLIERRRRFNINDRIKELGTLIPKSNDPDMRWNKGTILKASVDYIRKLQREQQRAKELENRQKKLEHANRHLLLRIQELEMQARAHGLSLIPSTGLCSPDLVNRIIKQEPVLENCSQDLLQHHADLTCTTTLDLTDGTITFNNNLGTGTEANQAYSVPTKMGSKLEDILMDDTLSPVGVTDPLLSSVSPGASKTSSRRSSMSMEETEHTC
FBW7 act: human FBW7 E3 ligase activation, primary screen | normalized activity (activation), % at 26.1 µM | AlphaScreen FBW7–phospho-cyclin E peptide binding, activator screen | Q969H0 | AID 1259310 | actives 0.13% (n = 650,000); in the data active = normalized activity above about 1.9%;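 note: purified mutant Fbw7 with reduced substrate affinity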
GPR151 ag: activators of human GPR151; Q8TDV0; PathHunter beta-arrestin GPR151 cells, luminescence; activation, % at 11.2 µM; actives 1% (n = 650,000); AID 1508602; in the data active = activation above about 4.9%;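 note: 0% = median of compound wells and 100% = cells with positive control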
TEAD-YAP block: TEAD-YAP interaction inhibition; HEK-TIYL cells, TEAD-Gal4/YAP UAS-luciferase luminescence; actives 1.4% (n = 640,000); AID 1259422; inhibition, % at 9.12 µM; in the data active = inhibition above about 32%;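 note: 0% = median of test compound wells and 100% = reference inhibitor wells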
An asterisk follows results filed as active.

SMILES | MITF primary | FBW7 act | GPR151 ag | TEAD-YAP block
O=C(N/N=C/c1ccco1)c1cc(O)c(O)c(O)c1 | 87.1* | -0.3 | -0.8 | -2.3
COc1ccc(Nc2nc(-c3c(C)nc4ncccn34)cs2)cc1 | 11.2 | -0.1 | -0.4 | 58.1*
O=C(Oc1ccccc1)Oc1cc2oc(=O)sc2cc1Br | -5.9 | 0.2 | 0.0 | -25.2
Cc1ccc(S(=O)(=O)Nc2cccc(C(=O)NCc3cccnc3)c2)cc1 | 17.2 | 0.2 | -0.4 | 58.1*
Cc1cccc(NC(=O)N2CCC(c3nnc(C4CC4)s3)CC2)c1 | 9.0 | 3.1* | 0.4 | -1.2
COc1ccc(OCC(O)Cn2c(C)nc3ccccc32)cc1 (stereo unspecified) | 3.3 | -0.4 | 2.0 | 44.5*
CC(C)(O)C(=O)/C=C/c1ccc(Cl)cc1Cl | -15.0 | 0.0 | -0.6 | 7.0
COc1ccc(C(=O)Nn2c(SCC(=O)NCc3ccco3)nc3ccccc3c2=O)cc1 | -10.5 | 0.1 | -0.4 | 75.3*
Cc1cc(Nc2ccc(N3CCOCC3)cc2)nc(Nc2cccc(N(C)C)c2)n1 | 3.0 | -0.4 | -0.6 | 53.9*
CCC(=O)N1CCCC(c2nnc(-c3ccccc3F)s2)C1 (stereo unspecified) | 6.3 | 0.1 | -5.8 | 73.5*
CCN1C(=O)c2cccc3c(N4CCOCC4)ccc(c23)C1=O | -11.3 | 0.2 | 2.3 | -35.3
CCOC(=O)N1CCc2c(sc(NC(=O)/C=C/c3cccs3)c2C#N)C1 | -0.3 | -0.1 | 0.7 | 49.1*
Cc1cc(Nc2ccccc2)n(-c2ccc([N+](=O)[O-])cc2)n1 | 13.3 | 0.0 | -0.4 | -2.9
Cn1nc(-c2cccnc2)nc2c(=O)n(C)c(=O)nc1-2 | 9.4 | -0.2 | -6.4 | 96.7*
O=C(CSc1nnc2sc3ccccc3n12)c1ccc(F)cc1 | -4.0 | 2.1* | -1.0 | -38.5
COc1cc(CNc2ncn[nH]2)cc(Cl)c1OC | -4.9 | -0.2 | 1.9 | -1.5
O=C1CCCN1c1ccc(S(=O)(=O)Oc2cccc([N+](=O)[O-])c2)cc1 | -1.8 | -0.1 | -0.8 | 52.0*
O=C(CNC1CCCCCC1)Nc1ccccc1N1CCCCC1 | 41.1 | 0.3 | 3.0 | -4.6
COc1cc(Nc2nccn3c(-c4ccco4)cnc23)cc(OC)c1OC | 17.0 | 0.2 | -0.5 | 56.5*
CCOc1ccc(S(=O)(=O)N2CC(=O)Nc3ccccc32)cc1 | 1.7 | 0.0 | 2.3 | 42.0*
CN(C)c1cccc(Nc2nc(NCc3ccccc3)c3ncn(-c4ccsc4)c3n2)c1 | 11.6 | 1.2 | -0.1 | -0.7
CC1(C)C=C(c2ccc(O)cc2O)CC(C)(C)N1 | -16.8 | -0.1 | -0.1 | 4.0
CC(C)n1c(=S)[nH]c2c(sc3ccc([N+](=O)[O-])cc32)c1=O | -4.6 | -0.1 | 1.1 | 7.8
CCOc1ccc(/C=C/C(=O)O)cc1 | 5.0 | -0.1 | 0.4 | 3.6
Cc1sc(NC(=O)c2cccnc2)nc1-c1ccc2c(c1)CCN2C(=O)CC(C)(C)C | 26.3 | 0.1 | -1.4 | -0.2
SMILES | MITF primary | FBW7 act | GPR151 ag | TEAD-YAP block
CCOC(=O)N1CCN(S(=O)(=O)c2ccc(C(=O)Nc3sc4c(c3C(N)=O)CCCCC4)cc2)CC1 | 6.1 | -0.1 | -1.0 | 5.7
Cc1ccc(N)cc1NC(=O)CSc1nnc(Cc2ccccc2)n1C | -3.2 | 0.1 | -1.2 | -5.3
COC(=O)c1ccccc1NC(=O)CSc1nnc(NC2CCCCC2)s1 | 9.9 | 0.1 | 0.5 | 39.7*
COc1ccc(C2=CC(c3ccc(OC)cc3OC)n3ncnc3N2)cc1 (stereo unspecified) | 15.6 | 0.1 | 0.6 | 55.5*
COc1ccc(-c2cc3nccc(C4CCNCC4)n3n2)cc1 | 9.7 | 0.6 | 1.4 | 32.9*
CN(CC1COc2ccccc2O1)c1ccc(S(=O)(=O)N2CCOCC2)cc1[N+](=O)[O-] (stereo unspecified) | 18.4 | -0.1 | -1.7 | 4.8
COc1ccc(CN(CCCN(C)C)CCCN(C)C)cc1OC | 34.5 | 0.0 | -0.2 | 1.3
CC(=O)c1cccc(-c2cnn3c(N4CCN(c5ccccn5)CC4)ccnc23)c1 | 5.9 | 1.9* | -1.4 | 3.4
O=C(Nc1cc(C(F)(F)F)ccc1F)c1cccc([N+](=O)[O-])c1 | 11.3 | 0.0 | 1.6 | 4.9
COc1cccc(NC(=O)c2ccc(NC(=O)C(C)(C)C)cc2)c1 | 2.6 | 0.0 | -2.1 | -46.2
CCCCNC(=O)C1CC(=O)c2sc(NC(=O)C3CCC3)nc2C1 (stereo unspecified) | 9.8 | 0.1 | -0.4 | -10.1
CCCOc1ccc(C2NC(=O)NC(C)=C2C(=O)OCCSC)cc1OC (stereo unspecified) | 5.5 | 0.1 | -1.4 | -19.3
O=C(Cn1c2ccccc2n2nc(-c3cccs3)nc12)c1ccccc1 | -3.2 | -0.2 | 0.5 | -6.8
Cc1ccc(OCC(=O)Nc2nccs2)c(Br)c1 | 0.5 | 0.0 | -9.3 | 97.7*
COC(=O)C1=C(C)N(C)C(=O)NC1c1ccccc1OC (stereo unspecified) | 11.5 | 0.7 | 0.9 | 9.3
NC1CCN(c2ccnc(NC(=O)Cc3ccc4c(c3)OCO4)c2)CC1 | 0.5 | -0.6 | 2.6 | 6.7
Cc1c2oc3c(C)ccc(C(=O)C4CCCCO4)c3nc-2c(C(=O)C2CCCCO2)c(N)c1=O (stereo unspecified) | 12.5 | -0.2 | 1.6 | 96.0*
COc1cccc(CNC(=O)c2cc3oc4ccccc4c3n2C)c1OC | 15.3 | -0.3 | 0.3 | 35.8*
O=C(N/N=C\c1ccccc1O)c1n[nH]c([N+](=O)[O-])n1 | 36.7 | -0.3 | -0.3 | -4.7
COc1ccc(CCNc2nc(-c3ccccc3)ncc2C)cc1 | -4.0 | -0.1 | -1.6 | 42.2*
CCOC(=O)C1CCCN(Cc2nc3ccc(Cl)cn3c2Br)C1 (stereo unspecified) | 0.7 | -0.4 | 0.3 | 0.7
O=C(OCCNC1=C(n2nnc3ccccc32)C(=O)c2ccccc2C1=O)c1ccccc1 | 7.2 | -1.1 | -0.2 | -6.4
CN1CC2(Cc3cc([N+](=O)[O-])ccc3N3CCCCCC32)C(=O)N(C)C1=O (stereo unspecified) | -0.1 | 0.0 | 0.8 | -2.0
Nc1nc(Nc2ccc(N3CCOCC3)cc2)cc(-c2csc3ccccc23)n1 | 15.3 | -0.1 | -1.0 | -32.0
O=C1CC(c2ccc(Cl)cc2)Sc2nc(-c3cccc4ccccc34)nn21 (stereo unspecified) | -6.8 | 0.2 | 0.1 | -0.5
SMILES | MITF primary | FBW7 act | GPR151 ag | TEAD-YAP block
O=C(COC(=O)CNC(=O)c1ccccc1)Nc1ccc(OCc2ccccc2)cc1 | 8.7 | 0.1 | -1.8 | -19.9
CCOC(=O)c1[nH]c(C)c(C(=O)Nc2cc(C)ccc2OC)c1C | 1.5 | -0.3 | 1.7 | 56.8*
Cc1ccc(Nc2nc(-c3ccncc3)cs2)c(C)c1 | -0.1 | -0.1 | 1.7 | -74.2
Cn1nc(CC(=O)Nc2ccc(Cl)cc2)c2ccccc2c1=O | 18.9 | 0.7 | -0.8 | 39.3*
COc1cc(CN2CCCCC2)c([N+](=O)[O-])cc1OC | -6.5 | 0.2 | 0.3 | 6.5
Cc1cc(N2CCN(c3ncccn3)CC2)nc2ccc(NC(=O)c3ccncc3)cc12 | 6.1 | 0.1 | 1.1 | 47.9*
COc1ccc(/C=N\NC(=O)c2n[nH]c3c2CCCC3)c(OC)c1OC | -2.7 | 0.9 | 0.8 | 61.4*
